For assay [1], the target named is Tyrosine-protein kinase SYK (Homo sapiens) (UniProt P43405). To be noted: at 10 µM.
Assay [2] has as its target T1, Mitogen-activated protein kinase kinase kinase 7 (Homo sapiens) (UniProt O43318).
T1 sequence (whole entry): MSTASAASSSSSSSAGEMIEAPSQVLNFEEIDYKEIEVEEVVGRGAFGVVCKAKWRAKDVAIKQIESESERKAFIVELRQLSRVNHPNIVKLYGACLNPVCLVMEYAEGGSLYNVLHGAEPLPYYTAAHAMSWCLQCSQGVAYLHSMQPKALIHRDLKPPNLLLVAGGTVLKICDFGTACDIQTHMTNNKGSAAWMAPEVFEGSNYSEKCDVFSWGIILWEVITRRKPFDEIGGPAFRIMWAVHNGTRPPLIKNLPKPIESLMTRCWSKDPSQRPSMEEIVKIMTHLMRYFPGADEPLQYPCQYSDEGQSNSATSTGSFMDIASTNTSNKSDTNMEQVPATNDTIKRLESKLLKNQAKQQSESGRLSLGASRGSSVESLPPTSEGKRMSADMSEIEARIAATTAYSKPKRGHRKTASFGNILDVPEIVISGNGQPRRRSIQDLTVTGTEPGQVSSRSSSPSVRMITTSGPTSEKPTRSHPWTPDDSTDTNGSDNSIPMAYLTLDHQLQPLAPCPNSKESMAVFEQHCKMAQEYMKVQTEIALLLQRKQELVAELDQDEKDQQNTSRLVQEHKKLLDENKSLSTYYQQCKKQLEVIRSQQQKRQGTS
Particulars: at 1 µM.

The target in assay [3] is T1, Mitogen-activated protein kinase kinase kinase 7 (Homo sapiens). Particulars: at 10 µM.
Assay [4] has as its target T2, Serine/threonine-protein kinase TAO1 (Homo sapiens) (UniProt Q7L7X3).
T2 sequence (whole entry): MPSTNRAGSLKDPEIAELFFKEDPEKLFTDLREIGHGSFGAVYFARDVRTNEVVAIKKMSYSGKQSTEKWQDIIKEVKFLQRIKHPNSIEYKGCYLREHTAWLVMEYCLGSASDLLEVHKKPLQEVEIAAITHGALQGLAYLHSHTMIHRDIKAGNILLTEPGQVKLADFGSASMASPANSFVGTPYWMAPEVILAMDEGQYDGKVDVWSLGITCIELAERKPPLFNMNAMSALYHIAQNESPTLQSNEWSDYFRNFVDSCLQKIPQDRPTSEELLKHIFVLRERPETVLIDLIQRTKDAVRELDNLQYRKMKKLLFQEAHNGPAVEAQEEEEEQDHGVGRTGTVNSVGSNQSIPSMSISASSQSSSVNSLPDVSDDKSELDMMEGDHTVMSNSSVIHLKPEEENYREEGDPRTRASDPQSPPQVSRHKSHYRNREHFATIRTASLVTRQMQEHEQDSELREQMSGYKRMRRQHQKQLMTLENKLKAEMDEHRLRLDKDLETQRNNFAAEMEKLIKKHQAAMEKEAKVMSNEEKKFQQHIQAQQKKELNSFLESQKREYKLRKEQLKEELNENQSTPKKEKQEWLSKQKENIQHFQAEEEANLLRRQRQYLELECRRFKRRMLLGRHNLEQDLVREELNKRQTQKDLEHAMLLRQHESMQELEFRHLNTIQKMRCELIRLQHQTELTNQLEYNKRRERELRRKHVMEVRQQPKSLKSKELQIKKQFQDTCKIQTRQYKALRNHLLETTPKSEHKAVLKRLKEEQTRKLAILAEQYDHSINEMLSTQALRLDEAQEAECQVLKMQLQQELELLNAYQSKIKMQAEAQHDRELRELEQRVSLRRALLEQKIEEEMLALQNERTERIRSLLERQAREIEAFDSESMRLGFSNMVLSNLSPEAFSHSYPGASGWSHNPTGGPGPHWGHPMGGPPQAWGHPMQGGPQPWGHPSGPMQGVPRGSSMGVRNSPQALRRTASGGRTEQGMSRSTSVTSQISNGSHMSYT
To be noted: at 1 µM.

Assay [5] has as its target T2, Serine/threonine-protein kinase TAO1 (Homo sapiens). To be noted: at 10 µM.
The target in assay [6] is T3, Serine/threonine-protein kinase TAO2 (Homo sapiens) (UniProt Q9UL54).
T3 sequence (whole entry): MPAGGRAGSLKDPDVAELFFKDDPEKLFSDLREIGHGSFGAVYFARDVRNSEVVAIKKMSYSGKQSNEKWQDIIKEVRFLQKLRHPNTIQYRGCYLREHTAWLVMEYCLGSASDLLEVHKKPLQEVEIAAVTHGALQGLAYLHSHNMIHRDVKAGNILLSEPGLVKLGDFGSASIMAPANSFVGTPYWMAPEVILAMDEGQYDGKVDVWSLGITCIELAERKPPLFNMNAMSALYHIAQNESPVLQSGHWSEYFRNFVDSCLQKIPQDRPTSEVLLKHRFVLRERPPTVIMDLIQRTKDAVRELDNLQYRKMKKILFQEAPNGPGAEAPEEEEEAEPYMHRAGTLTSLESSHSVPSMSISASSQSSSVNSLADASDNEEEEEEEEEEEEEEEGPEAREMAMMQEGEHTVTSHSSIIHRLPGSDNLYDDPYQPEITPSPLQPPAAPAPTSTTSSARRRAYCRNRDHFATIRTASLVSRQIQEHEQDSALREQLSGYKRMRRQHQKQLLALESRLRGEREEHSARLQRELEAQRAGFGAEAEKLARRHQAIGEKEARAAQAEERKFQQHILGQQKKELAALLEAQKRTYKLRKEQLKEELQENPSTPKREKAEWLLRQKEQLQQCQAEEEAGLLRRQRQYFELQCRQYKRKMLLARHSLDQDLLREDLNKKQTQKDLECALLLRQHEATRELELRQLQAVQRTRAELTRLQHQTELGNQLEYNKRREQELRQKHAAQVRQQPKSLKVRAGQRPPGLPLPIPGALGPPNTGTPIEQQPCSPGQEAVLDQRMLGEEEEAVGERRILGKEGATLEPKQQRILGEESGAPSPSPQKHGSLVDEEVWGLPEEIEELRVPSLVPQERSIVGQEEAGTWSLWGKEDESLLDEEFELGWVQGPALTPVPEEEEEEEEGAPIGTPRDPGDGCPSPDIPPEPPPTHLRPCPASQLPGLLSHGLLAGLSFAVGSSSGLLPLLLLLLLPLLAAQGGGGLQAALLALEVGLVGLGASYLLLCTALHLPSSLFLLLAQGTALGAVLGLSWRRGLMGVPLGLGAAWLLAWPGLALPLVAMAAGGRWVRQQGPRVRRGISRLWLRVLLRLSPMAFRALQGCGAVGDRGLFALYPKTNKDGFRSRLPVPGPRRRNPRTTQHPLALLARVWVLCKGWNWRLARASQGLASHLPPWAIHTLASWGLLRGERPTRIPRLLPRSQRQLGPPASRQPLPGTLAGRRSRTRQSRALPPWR
Particulars: at 1 µM.

The target in assay [7] is T3, Serine/threonine-protein kinase TAO2 (Homo sapiens). Particulars: at 10 µM.
In assay [8] the target is T4, Serine/threonine-protein kinase TAO3 (Homo sapiens) (UniProt Q9H2K8).
T4 sequence (whole entry): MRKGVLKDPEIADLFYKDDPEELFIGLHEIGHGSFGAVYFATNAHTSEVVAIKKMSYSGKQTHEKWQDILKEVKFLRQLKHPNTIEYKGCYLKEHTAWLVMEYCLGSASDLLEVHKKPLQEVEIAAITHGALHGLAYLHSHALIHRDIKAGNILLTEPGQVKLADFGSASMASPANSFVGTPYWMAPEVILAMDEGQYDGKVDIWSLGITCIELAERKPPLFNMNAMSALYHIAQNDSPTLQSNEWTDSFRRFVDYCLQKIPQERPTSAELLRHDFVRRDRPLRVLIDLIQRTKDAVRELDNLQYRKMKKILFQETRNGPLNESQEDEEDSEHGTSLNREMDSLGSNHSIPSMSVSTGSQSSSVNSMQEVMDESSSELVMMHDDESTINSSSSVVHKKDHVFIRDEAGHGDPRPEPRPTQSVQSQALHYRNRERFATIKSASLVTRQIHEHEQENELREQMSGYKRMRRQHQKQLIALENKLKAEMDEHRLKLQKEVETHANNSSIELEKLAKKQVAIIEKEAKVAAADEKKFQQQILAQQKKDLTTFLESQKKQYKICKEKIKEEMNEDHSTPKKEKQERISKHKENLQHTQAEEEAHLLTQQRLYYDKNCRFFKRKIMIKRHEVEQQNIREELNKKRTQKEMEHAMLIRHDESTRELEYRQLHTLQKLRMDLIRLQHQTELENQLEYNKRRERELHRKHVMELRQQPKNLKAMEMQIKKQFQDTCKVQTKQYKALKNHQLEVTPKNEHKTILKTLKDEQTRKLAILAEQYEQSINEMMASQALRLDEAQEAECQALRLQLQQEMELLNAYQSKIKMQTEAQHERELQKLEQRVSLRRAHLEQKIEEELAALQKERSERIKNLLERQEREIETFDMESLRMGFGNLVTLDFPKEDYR
Particulars: at 1 µM.

Assay [9] has as its target T4, Serine/threonine-protein kinase TAO3 (Homo sapiens). Particulars: at 10 µM.
The target of assay [10] is T5, Serine/threonine-protein kinase TBK1 (Homo sapiens) (UniProt Q9UHD2).
T5 sequence (whole entry): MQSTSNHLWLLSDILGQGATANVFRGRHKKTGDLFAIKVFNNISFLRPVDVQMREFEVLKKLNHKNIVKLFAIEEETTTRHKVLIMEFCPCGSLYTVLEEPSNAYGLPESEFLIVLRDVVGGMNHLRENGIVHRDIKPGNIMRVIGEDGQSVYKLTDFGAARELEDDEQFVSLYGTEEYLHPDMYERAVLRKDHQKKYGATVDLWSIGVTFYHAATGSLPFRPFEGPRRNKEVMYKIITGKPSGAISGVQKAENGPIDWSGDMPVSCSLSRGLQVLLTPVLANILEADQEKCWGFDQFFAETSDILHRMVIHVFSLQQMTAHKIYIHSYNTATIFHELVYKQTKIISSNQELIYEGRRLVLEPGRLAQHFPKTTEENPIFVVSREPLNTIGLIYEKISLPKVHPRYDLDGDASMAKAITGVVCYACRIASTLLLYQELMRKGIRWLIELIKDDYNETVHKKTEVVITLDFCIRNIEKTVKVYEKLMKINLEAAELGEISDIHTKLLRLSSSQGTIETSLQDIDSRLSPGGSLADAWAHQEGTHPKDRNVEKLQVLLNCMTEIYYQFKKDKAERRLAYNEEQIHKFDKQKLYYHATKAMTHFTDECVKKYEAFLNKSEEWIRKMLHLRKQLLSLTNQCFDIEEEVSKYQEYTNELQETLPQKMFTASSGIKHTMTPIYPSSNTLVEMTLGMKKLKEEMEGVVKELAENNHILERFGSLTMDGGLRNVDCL
Particulars: at 1 µM.

Consider `COc1ccc(S(=O)(=O)N(CCO)c2ccccc2CN(C)C/C=C/c2ccc(Cl)cc2)cc1`, for which the residual activity in [1] was 69%; in assay [2] it was 93%; in assay [3] it was 82%; in [4], 97%; in [5], 83%; in assay [6], 105%. Further, the residual activity in assay [7] was found to be 88%; in assay [8], 86%; in [9], 84%; in [10], 73%.

For the origin of these results see ChEMBL document CHEMBL2218924, “A broad activity screen in support of a chemogenomic map for kinase signalling research and drug discovery” (Biochem J, 2013).
